The source of these data is PubChem BioAssay (Tox21).

The structures appear in SMILES notation. Several values for one entry are separate records, joined by “and”; a condition that tells them apart may be missing. Identical values can stand only once. A number with no mark means an inactive call. Records with an inconclusive call do not appear. Activity calls are given as the source filed them. Unless noted, calls come from the whole dose curve; as a rule, active = well fitted curve in the direction sought with a large enough effect in the repeat runs; inconclusive = weak or mixed curves; inactive = no such curve, though single readings can be large; an effect the other way counts as inactive or inconclusive.

Test [1] can be described thus: qHTS assay to identify small molecule antagonists of the glucocorticoid receptor (GR) signaling pathway - cell viability counter screen (AID 720693). Note: nearly all actives have a fitted effect of over 55% in size.
The nature of test [2]: qHTS assay for identifying genotoxic compounds that show differential cytotoxicity against isogenic chicken DT40 cell lines with known DNA damage response pathways - wild type cell line (AID 743012). Note: nearly all actives have a fitted effect of over 60% in size. Note: potency is the fitted concentration of half-maximal effect. A digest of the protocol:
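CellTiter-Glo luminescence readout of viability in wild type DT40 cells after 40 h compound exposure at 37 C/5% CO2; 300 cells/well; reagent incubated 30 min at room temperature before reading.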
Background: In qHTS, concentration-response curves come from the screen itself.

Test [3] is described as follows: qHTS assay for identifying genotoxic compounds that show differential cytotoxicity against isogenic chicken DT40 cell lines with known DNA damage response pathways - Rev3 mutant cell line (AID 743014). Note: nearly all actives have a fitted effect of over 55% in size. Note: potency is the fitted concentration of half-maximal effect.
The nature of test [4]: qHTS assay for identifying genotoxic compounds that show differential cytotoxicity against isogenic chicken DT40 cell lines with known DNA damage response pathways - Rad54/Ku70 mutant cell line (AID 743015). Note: nearly all actives have a fitted effect of over 60% in size. Note: potency is the fitted concentration of half-maximal effect.
The nature of test [5]: qHTS assay to identify small molecule antagonists of the androgen receptor (AR) signaling pathway - cell viability counter screen (AID 743033; note: nearly all actives have a fitted effect of over 45% in size).
Test [6] in a line: qHTS assay to identify small molecule antagonists of the androgen receptor (AR) signaling pathway using the MDA cell line - cell viability counter screen (AID 743041; note: nearly all actives have a fitted effect of over 45% in size). A digest of the protocol:
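Viability read by CellTiter-Fluor fluorescence in the same wells as the antagonist screen, added after 15.5 h of a 16 h, 37C exposure. Human breast carcinoma MDA-kb2 AR-luc cells, compounds co-dosed with agonist R1881.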

A short description of test [7]: qHTS assay to identify small molecule antagonists of the thyroid receptor (TR) signaling pathway - cell viability counter screen (AID 743064). Note: nearly all actives have a fitted effect of over 50% in size. A digest of the protocol:
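Viability of T3-stimulated (1 nM final) GH3.TRE-Luc cells is measured by CellTiter-Fluor fluorescence after 23.5 h compound exposure at 37 °C plus 30 min reagent incubation.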

Test [8] deals with Androgen receptor (Homo sapiens) (UniProt P10275). In words: qHTS assay to identify small molecule antagonists of the androgen receptor (AR) signaling pathway (AID 743035; active = well fitted inhibition curve with a large enough effect in the signal ratio in the repeat runs, not every such curve was filed as active; the % refers to the signal ratio). In a few lines: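 AR-bla HEK293 reporter cells; 4 h settle at 37C/5% CO2; compound + R1881 agonist, 16 h at 37C; LiveBLAzer B/G FRET substrate 2 h RT; fluorescence intensity read. qHTS format.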
Androgen receptor (Homo sapiens), sequence (P10275 whole entry, looked up): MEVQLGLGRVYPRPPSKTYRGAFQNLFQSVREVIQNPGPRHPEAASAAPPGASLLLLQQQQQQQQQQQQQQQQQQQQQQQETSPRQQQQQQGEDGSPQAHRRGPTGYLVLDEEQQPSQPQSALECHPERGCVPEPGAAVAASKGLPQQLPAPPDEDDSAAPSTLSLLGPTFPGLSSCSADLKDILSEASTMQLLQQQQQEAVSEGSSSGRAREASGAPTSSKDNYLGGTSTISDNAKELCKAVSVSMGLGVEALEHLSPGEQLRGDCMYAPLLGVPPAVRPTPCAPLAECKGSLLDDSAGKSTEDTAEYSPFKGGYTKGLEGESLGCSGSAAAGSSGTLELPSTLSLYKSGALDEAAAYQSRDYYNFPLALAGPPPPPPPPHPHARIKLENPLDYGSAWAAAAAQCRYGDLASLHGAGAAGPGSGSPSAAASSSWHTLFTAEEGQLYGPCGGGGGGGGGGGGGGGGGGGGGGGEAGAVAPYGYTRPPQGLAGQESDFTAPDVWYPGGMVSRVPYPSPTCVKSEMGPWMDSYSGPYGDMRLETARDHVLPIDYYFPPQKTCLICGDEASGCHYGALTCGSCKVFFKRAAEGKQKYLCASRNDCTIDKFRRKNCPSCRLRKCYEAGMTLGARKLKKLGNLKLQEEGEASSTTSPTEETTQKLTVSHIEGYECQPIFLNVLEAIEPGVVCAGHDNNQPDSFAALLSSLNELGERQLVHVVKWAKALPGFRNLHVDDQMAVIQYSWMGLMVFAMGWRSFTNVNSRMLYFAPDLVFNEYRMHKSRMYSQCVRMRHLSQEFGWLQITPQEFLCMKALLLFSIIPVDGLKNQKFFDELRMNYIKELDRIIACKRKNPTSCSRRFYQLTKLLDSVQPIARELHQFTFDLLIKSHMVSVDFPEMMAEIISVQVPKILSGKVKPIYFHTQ
Test [9] shares this target. The test can be described thus: qHTS assay to identify small molecule agonists of the androgen receptor (AR) signaling pathway (AID 743036; active = well fitted activation curve with a large enough effect in the signal ratio in the repeat runs, with a control signal flat, not every such curve was filed as active; the % refers to the signal ratio). In a few lines:
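Screening used 2,000 AR-bla HEK293 cells per well, treated 16 h at 37C with test compounds in DMSO alongside positive and DMSO-only controls; beta-lactamase activity was then read by LiveBLAzer B/G FRET fluorescence after 2 h at room temperature.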

The target is the same in test [10]. In words: qHTS assay to identify small molecule agonists of the androgen receptor (AR) signaling pathway using the MDA cell line (AID 743040; note: nearly all actives have a fitted effect of over 20% in size). A digest of the protocol:
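Luciferase agonist assay: 16 h compound exposure at 37C without CO2 in MDA-kb2 AR-luc cells, whose MMTV promoter responds to both AR and GR. Luminescence measured after 30 min room-temperature incubation with ONE-Glo.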
% is set by controls: 0 for no effect and ±100 for the full control effect.

For the compound `Cc1ccc2ccccc2n1`, the compound was classed as inactive in [1], in [5] and in [6]. The Potency entry in test [2], in test [3], in [4] and in test [7] was “inactive” throughout.
On to `CC(C)OCCO`, for which the result in test [1] and in [6] was inactive. The Potency result in test [2], in [3], in test [4] and in test [7] was “inactive” in each case.
In the case of `C[C@]12C=CC(=O)C=C1[C@@H](F)C[C@@H]1[C@@H]2[C@@H](O)C[C@@]2(C)[C@H]1CC[C@]2(O)C(=O)CO`, the outcome in test [1], in [5] and in [6] was inactive. Also, the Potency in test [2] is 18.8 µM (active); in test [3] it was 18.8 µM (active); in test [4] it was 23.7 µM (active) and 26.6 µM (active). Also, the Potency entry in [7] is “inactive”.
For `CCCCCC(CC)OC(=O)CCCOc1ccc(Cl)cc1Cl` (centres undefined), the call in test [1], in [5] and in test [6] was inactive. The Potency entry in test [2], in test [3], in test [4] and in test [7] was “inactive” in each case.
Take `CCOC(=O)CC`: the compound was called inactive in test [1], in test [5] and in [6]. Also, the Potency entry in [2], in test [3], in test [4] and in test [7] was “inactive” in each case.
Consider `CC(=O)SC[C@@H](C)C(=O)N1CCC[C@H]1C(=O)N[C@@H](Cc1ccccc1)C(=O)O`, for which the compound was classed as inactive in [1], in test [5] and in [6]. Also, the Potency result in test [2], in [3], in [4] and in [7] was “inactive” in each case.
`CCCC[O][Al]([O]CCCC)[O]CCCC`: the call in [1], in [5] and in [6] was inactive. The Potency entry in [2], in test [3], in test [4] and in test [7] was “inactive” throughout.
On to `CCCC(=O)CC`, for which the result in test [1], in [5] and in test [6] was inactive. Further, the Potency result in test [2], in [3], in test [4] and in test [7] was “inactive” in each case.
Turning to `COC(=O)c1ccc(C(=O)O)cc1`, the result in test [1], in [5] and in [6] was inactive. The Potency result in test [2], in test [3], in [4] and in [7] was “inactive” each time.
In the case of `CC(=O)Nc1ccc(OCCOCCOc2ccc(NC(C)=O)cc2)cc1`, the call in [1], in test [5] and in [6] was inactive. Further, the Potency entry in test [2], in test [3], in test [4] and in test [7] was “inactive” in each case.
In the case of `N=C(N)S(=O)O`, the compound was classed as inactive in [1], in test [5] and in [6]. Besides, the Potency entry in test [2], in [3], in test [4] and in test [7] was “inactive” each time.
With `CC(C)(C)OC(=O)c1ccccc1C(=O)O`, the outcome in test [1], in [5] and in test [6] was inactive. Further, the Potency result in test [2], in test [3], in test [4] and in [7] was “inactive” throughout.
As for `CCCCCCCCCCCBr`, the outcome in [1], in [5] and in [6] was inactive. Besides, the Potency entry in test [2], in test [3], in [4] and in [7] was “inactive” in each case.
In the case of `CCOC(=O)CC(C(C)=O)C(C)=O`, the outcome in [1], in test [5] and in test [6] was inactive. Moreover, the Potency result in [2], in [3], in test [4] and in test [7] was “inactive” in each case.
In the case of `C=CC(=O)CC`, the call in [1], in test [5] and in [6] was inactive. In addition, the Potency entry in [2], in test [3], in test [4] and in test [7] was “inactive” throughout.
As for `CCCCS`, the call in test [1] and in test [6] was inactive. Moreover, the Potency entry in test [2], in test [3], in [4] and in [7] was “inactive” in each case.
As for `CCCCCCCCCCCCCCCCN(C)C`, the viability change, negative = cytotoxic in test [1] was 9.67% [at 7.04 µM]; in [6] it was -2.54% [at 8.47 µM]. Besides, the activity change, negative = cytotoxicity in [2] is 9.27% [at 8.52 µM]; in test [5], -5.02% [at 7.04 µM]. Moreover, the activity change, negative = inhibition in test [8] was -9.68% [at 7.04 µM]. Also, the activation in [9] was -6% [at 6.9 µM]. Moreover, in test [10], the activity change is 0.294% [at 8.47 µM]. In addition, the activity change, negative = cytotoxic in test [7] is 0.507% [at 8.44 µM].
For the compound `CCCCCCC(=O)c1ccccc1`, the outcome in test [1], in test [5] and in test [6] was inactive. The Potency result in test [2] is “inactive”.
Consider `O=C(O)CCC(=O)Nc1ccc(S(=O)(=O)Nc2nccs2)cc1`, for which the outcome in test [1], in [5] and in test [6] was inactive. The Potency entry in test [2], in [4] and in test [7] was “inactive” throughout.
Take `Cc1ccc(OC(=O)CC(C)C)cc1`: the outcome in [1], in test [5] and in test [6] was inactive. The Potency entry in test [2], in test [3] and in [7] was “inactive” throughout.
Regarding `Cc1nc2ccc(Cl)cc2[nH]1`, the compound was classed as inactive in test [1], in [5] and in [6]. The Potency result in test [2], in test [4] and in [7] was “inactive” in each case.
For the compound `CC(CN1CC(=O)NC(=O)C1)N1CC(=O)NC(=O)C1` (centres undefined), the compound was classed as inactive in test [1], in [5], in [9] and in test [6]. For the same compound, the Potency is 4.22 µM (active) in test [2] and 596 nM (active) in test [4].
Consider `BrCCOc1ccccc1`, for which the compound was classed as inactive in [1], in [5] and in [6]. In addition, the Potency entry in test [2] and in [4] was “inactive” each time.
`CCCCCCC(O)CO` (centres undefined): the outcome in test [1], in test [5] and in [6] was inactive. Moreover, the Potency result in test [3] and in test [4] was “inactive” in each case.
`CCOC(=O)c1ccc(N(C)C)cc1`: the outcome in test [1], in [5] and in [6] was inactive. Besides, the Potency result in test [2] and in test [4] was “inactive” in each case.
In the case of `CCOc1ccccc1OCCN[C@H](C)Cc1ccc(OC)c(S(N)(=O)=O)c1`, the compound was called inactive in test [1], in test [5] and in test [6]. In addition, the Potency result in test [2], in [4] and in test [7] was “inactive” each time.
With `C[n+]1ccccc1/C=N/O`, the call in test [1] and in test [6] was inactive. Also, the Potency entry in [2], in test [4] and in test [7] was “inactive” throughout.
Regarding `O=C(O)P(=O)(O)O`, the result in [1], in test [5] and in [6] was inactive. The Potency result in test [2] and in test [4] was “inactive” each time.
For the compound `C/C(=N\O)c1ccc(OCC(=O)N2CCCCC2)cc1`, the result in [1], in [5], in [8], in test [9], in test [10] and in test [6] was inactive. Besides, the Potency result in [3], in test [4] and in [7] was “inactive” each time.
For the compound `CC1(C)C(=O)C(C)(C)C1=O`, the compound was called inactive in test [1], in test [5], in test [8], in test [9], in test [10] and in test [6]. The Potency entry in test [2], in test [4] and in [7] was “inactive” throughout.
Consider `O=C(O)COc1ccc2ccccc2c1`, for which the call in test [1], in test [5] and in test [6] was inactive. The Potency entry in test [3] and in test [4] was “inactive” in each case.
On to `CCOC(=O)[C@H](CCc1ccccc1)N[C@H]1CS[C@H](c2cccs2)CN(CC(=O)O)C1=O`, for which the outcome in test [1], in [5], in [8], in test [9], in test [10] and in test [6] was inactive. The Potency entry in test [2], in test [4] and in test [7] was “inactive” in each case.
Consider `Nc1ccc(C(=O)NCC(=O)O)cc1`, for which the call in [1], in [5] and in [6] was inactive. Besides, the Potency entry in test [2] and in test [4] was “inactive” throughout.
